Compound activity (PubChem)
DT40 TDP1 no CPT – qHTS for Inhibitors of human tyrosyl-DNA phosphodiesterase 1 (TDP1): qHTS in cells in absence of CPT; DT40 Tdp1-/- hTDP1 cells, no CPT, ATP luminescence, 48 h; Potency, µM (titrated, usually from 46.2 µM), inactives show at the top dose activity change, negative = growth inhibition, usual class: inhibitors; actives 15% (n = 420,000); note: potency is the fitted concentration of half-maximal effect; nearly all actives have a fitted effect of over 55% in size
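Cells were dispensed at 400 per well, compounds added by pin tool, plates incubated ≥48 hr at 37 °C, then CellTiter-Glo added for 30 min at room temperature before luminescence reading. Line: DT40 Tdp1-/- complemented with hTDP1; camptothecin omitted.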
IL-1B inflam inh – qHTS for Inhibitors of Inflammasome Signaling: IL-1-beta AlphaLISA Primary Screen; actives 4.7% (n = 360,000); AID 743279, 2014; THP-1 LPS/ATP IL-1B secretion, AlphaLISA, 16 h; stronger effect = lower value; activity change, % at 57.5 µM; in the data active = activity change below about -50%; inconclusive = mostly about -30% to -49%
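THP-1 cells pretreated 1 hr with compounds (up to 57.5 uM final), then stimulated with LPS (250 ng/mL final) plus ATP (1.25 mM final); secreted IL-1B measured by AlphaLISA after 16 hr, decreased signal indicating inhibition.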
TDP1 inh – qHTS Assay for Inhibitors of Tyrosyl-DNA Phosphodiesterase (TDP1) | Potency, µM (series often up to 130 µM), without a hit: at the highest dose activity change, negative = inhibition, most hits filed as inhibitors | recombinant TDP1, AlphaScreen DNA substrate cleavage | Tyrosyl-DNA phosphodiesterase 1 (Homo sapiens), Q9NUW8 | actives 0.28% (n = 350,000); note: potency is the fitted concentration of half-maximal effect; nearly all actives have a fitted effect of over 40% in size
Target sequence (Q9NUW8 whole entry, looked up): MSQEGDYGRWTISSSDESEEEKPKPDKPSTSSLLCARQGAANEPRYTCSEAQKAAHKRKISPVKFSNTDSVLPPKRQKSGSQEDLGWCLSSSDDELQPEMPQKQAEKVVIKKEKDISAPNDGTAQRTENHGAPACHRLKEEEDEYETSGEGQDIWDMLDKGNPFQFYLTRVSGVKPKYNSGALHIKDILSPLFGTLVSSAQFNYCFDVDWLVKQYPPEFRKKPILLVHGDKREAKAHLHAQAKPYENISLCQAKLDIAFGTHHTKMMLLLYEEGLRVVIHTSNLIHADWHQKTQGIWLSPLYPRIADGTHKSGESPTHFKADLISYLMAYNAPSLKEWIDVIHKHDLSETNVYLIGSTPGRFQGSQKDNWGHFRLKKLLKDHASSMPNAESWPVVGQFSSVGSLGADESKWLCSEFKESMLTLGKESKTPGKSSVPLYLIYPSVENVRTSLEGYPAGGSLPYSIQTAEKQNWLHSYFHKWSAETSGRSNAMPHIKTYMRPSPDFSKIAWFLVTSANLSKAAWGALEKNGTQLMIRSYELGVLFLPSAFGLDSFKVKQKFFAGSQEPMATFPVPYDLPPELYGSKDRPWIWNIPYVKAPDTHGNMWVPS
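AlphaScreen read-out: signal falls as enzyme removes the 3' tyrosine-FITC from a 5'-biotinylated DNA oligo (15 nM, 5 min, RT). Enzyme was E. coli-made recombinant Tdp1 at 1 nM, exposed to compound for 15 min beforehand; beads 10 ug/ml, 10 min.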
Giardia killer – Small Molecules that selectively kill Giardia lamblia: qHTS; Giardia lamblia trophozoite viability; activity change, % at 7.66 µM, hits read low; actives 0.15% (n = 340,000); AID 540267, 2011; in the data active = activity change below about -80%; inconclusive = between about -30% and that limit;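 note: parasites exposed to compound for two days anaerobically before the ATP read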
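ATP-content bioluminescence gauges trophozoite survival. Cells (100/well) receive compound and incubate anaerobically for 48 hrs at 37 deg C; detection reagent follows for 15-30 min at room temperature.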
TDP1 cell CPT – qHTS for Inhibitors of human tyrosyl-DNA phosphodiesterase 1 (TDP1): qHTS in cells in presence of CPT | chicken DT40 Tdp1-/-;hTDP1 cells + 20 nM CPT, ATP luminescence, 48 h | Potency, µM (highest dose often 46.2 µM), for inactives: at the top dose activity change, negative = growth inhibition, actives largely listed as inhibitors | actives 12% (n = 420,000) | AID 686979, 2013; note: potency is the fitted concentration of half-maximal effect; nearly all actives have a fitted effect of over 55% in size
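Cell growth measured by CellTiter-Glo luminescence after a minimum 48 h, 37 C compound exposure with 20 nM CPT in Tdp1-knockout DT40 cells stably expressing hTDP1, seeded 400/well; qHTS titration format.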
ELG1 repair inh – qHTS screen for small molecules that inhibit ELG1-dependent DNA repair in human embryonic kidney (HEK293T) cells expressing luciferase-tagged ELG1 | actives 2.3% (n = 330,000) | Potency, µM (titrated, usually from 46.1 µM), inactives show top-dose activity change, negative = inhibition, most hits filed as inhibitors | HEK293T ELG1-luciferase reporter, luminescence, 16 h; DNA damage induced by 5-fluorouridine; note: potency is the fitted concentration of half-maximal effect; nearly all actives have a fitted effect of over 55% in size
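Overnight (16 hr) co-exposure of 2,000 cells/well to 5-fluorouridine and compound at 37 °C preceded detection. Luciferase was quantified via ONE-Glo luminescence; loss of signal denotes inhibition.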
Starred values were filed as active, the others as inactive; ? = inconclusive; . = no result shown; ! = a repeat was not active; [ ] = another dose, or the depositor's remark. A selection: hits, their analogues and other compounds. The true share with any hit is near 19%. Unless noted, calls come from the whole dose curve; as a rule, active = well fitted curve in the direction sought with a large enough effect; inconclusive = small, poorly fitted or top-dose-only effect, or another doubt; inactive = no such curve, though single readings can be large; an effect the other way counts as inactive or inconclusive. % is set by controls: 0 for no effect and ±100 for the full control effect.

SMILES	DT40 TDP1 no CPT	IL-1B inflam inh	TDP1 inh	Giardia killer	TDP1 cell CPT	ELG1 repair inh
Cc1cnc(-n2ncc(C(=O)NC(C)(C)CO)c2-c2cccs2)nc1-c1ccc(F)cc1	?	.	.	.	-10.2%[9.04 µM]	.
CCOC(=O)c1c(NC(=O)c2cc(-c3ccccc3OC)on2)sc(C)c1C	5.0%	.	-4.5%	.	-2.4%	.
Cc1cc(C)cc(C(=O)N(NC(=O)Nc2ccc(Cl)cc2)C(C)(C)C)c1	?	-29.8	-2.0%	7.5	14.6µM*	7.2%
CCc1ccc(CNC(=O)CN2C(=O)c3cccnc3Oc3ccc(Cl)cc32)cc1	16.4µM*	.	-5.0%	.	?	.
O=c1nc(/C=C/c2ccccc2C(F)(F)F)cc(C(F)(F)F)[nH]1	-15.6%	-14.0	6.7%	13.7	-11.0%	23.0%
Cc1cc(NC(=O)CN(C)CCOc2ccccc2)ccc1Br	18.4µM*	-51.7*	.	14.0	18.4µM*	-5.1%
CCOc1ccc2[nH]c3ncccc3c(=O)c2c1	?	-59.7*	.	2.1	3.6%	26.3%
COC(=O)C(C(=O)OC)C(CC(=O)c1ccc(Br)cc1)c1ccccc1 (stereo not given)	-22.0%	-1.8	.	15.3	-3.1%	.
COc1ccc(CN(C(=O)Cc2cccs2)C(C(=O)NC2CCCC2)c2ccncc2)cc1 (stereo not given)	?	-3.5	2.1%	9.5	?	0.0%
CCOc1ccc(CNS(=O)(=O)c2ccc(-c3coc(C)n3)cc2)cc1	18.4µM*	.	.	.	?	.
N=C1c2ccccc2CN1c1ccc(N2CCOCC2)c(S(=O)(=O)Nc2ccc(Cl)cc2)c1	.	.	2.6%	.	.	16.6%
CCOC(=O)C1CC(c2ccccc2)=NN1c1ccccc1 (stereo not given)	?	14.6	.	.	?	.
CC(C)c1ccc(S(=O)(=O)N2CCN(CC(=O)Nc3ccccc3C(F)(F)F)CC2)cc1	?	.	0.0%	.	?	.
CCN(CCCc1ccccc1)CCCc1ccccc1	23.1µM*!	-17.9	5.5%	0.6	10.3µM*!	-20.1%
Cc1ccc(-c2cc(C(=O)Nc3ccccn3)c3ccccc3n2)o1	23.1µM*	-24.1	.	1.2	?	?
Cc1ccc(C(=O)OCC(=O)NCc2cccc(Cl)c2)cc1S(=O)(=O)N1CCCCC1	?	-19.1	0.5%	1.4	?	?
O=[N+]([O-])c1ccc(S(=O)(=O)N(CCCN2CCOCC2)Cc2cccs2)cc1	-14.5%	8.5	-7.9%	?	-16.5%	-3.0%
FC(F)OC(Cl)C(F)(F)F (stereo not given)	-4.1%	.	.	.	9.5%	.
Cc1cccc(OCCNC(=O)c2cc(C3CC3)nc3c2cnn3C(C)C)c1	-0.8%	2.2	.	.	6.5%	.
CNc1nc2cc([N+](=O)[O-])c([N+](=O)[O-])cc2nc1NC	3.26µM*	-0.4	0.6%	-24.3	2.31µM*	?
O=C(Nc1cccc(S(=O)(=O)N2CCCCC2)c1)[C@@H]1CCCN1S(=O)(=O)c1ccccc1C(F)(F)F	23.1µM*	?	.	5.0	?	.
COc1ccc(CCN(C)CC(O)COc2ccc(C(C)=O)cc2OC)cc1OC (stereo not given)	-25.3%	-8.6	.	3.2	-28.6%	-0.7%
CCS(=O)(=O)c1ncc(Cl)c(C(=O)Nc2ccc(S(=O)(=O)N3CCCC(C)C3)cc2)n1 (stereo not given)	2.31µM*	-104.4*	8.4%	-9.4	0.92µM*	?
Cc1cccc(/C=N/NC(=O)c2ccc(NC(=O)c3ccc(F)cc3)cc2)n1	?	-5.5	-13.1%	-18.5	-5.2%	3.7%
Cc1ccc(N2CCN(C3=NC(=O)/C(=C\c4cn[nH]c4-c4ccccc4)S3)CC2)cc1	20.6µM*	?	-4.2%	-14.4	?	1.64µM*
SMILES	DT40 TDP1 no CPT	IL-1B inflam inh	TDP1 inh	Giardia killer	TDP1 cell CPT	ELG1 repair inh
CCCCNC(=O)C(NC(=O)Cc1cc(OC)cc(OC)c1)C(=O)c1ccccc1 (stereo not given)	?	-8.0	.	.	?	.
CCCNC(=O)Cn1c(=O)cc(C)c2c(C)nn(-c3cccc(F)c3)c21	-18.2%	.	-0.9%	.	-16.8%	.
COc1ccc(S(=O)(=O)c2cc(NS(=O)(=O)c3ccc(Cl)cc3)c(C)c(C)c2O)cc1	16.4µM*	.	0.6%	.	-19.0%	.
COc1cc(C(=O)Nc2ccc(Cl)c(-c3nc4ncccc4o3)c2)cc(OC)c1OC	16.4µM*	.	0.0%	.	20.6µM*	.
CCOC(=O)c1sc(NC(=O)c2nc(SC)ncc2Cl)c(C(=O)OCC)c1C	5.0%	.	-1.2%	.	-13.1%	.
CC(C)Cn1nc(C(=O)Nc2cccc(S(=O)(=O)N3CCCC3)c2)c2ccccc2c1=O	?	-20.4	-0.4%[56.1 µM]	-3.4	?	20.6µM*
COc1ccc(CCN2C(=O)CSC2=S)cc1OC	2.59µM*	-73.2*	.	-10.4	2.91µM*	?
Cn1c(CCN2CCOCC2)nc2cc(NC(=O)COc3ccc([N+](=O)[O-])cc3)ccc21	-6.2%	0.2	0.1%	-6.9	-25.6%	-24.9%
Cc1nc(-c2ccc(C)c(S(=O)(=O)N3CCC(C(=O)Nc4ccc(Cl)cc4)CC3)c2)no1	?	.	3.4%	.	16.4µM*	.
CC(=O)Nc1ccc(NC(=O)C2CCCCN2S(=O)(=O)c2ccc(C(C)(C)C)cc2)cc1 (stereo not given)	?	13.1	-5.0%	15.0	23.1µM*	?
O=C(NC1CCN(Cc2ccccc2)CC1)C1CCN(S(=O)(=O)c2ccc(Cl)cc2)CC1	16.4µM*	-23.7	.	6.2	?	-16.9%
CC1=C(C(=O)Nc2cccc(C(=O)NC3CCCCC3C)c2)SCCO1 (stereo not given)	?	-0.5	2.2%	-23.2	16.4µM*	?
O=C(c1ccc(Cl)c(Cl)c1)N1CCC(=O)N(C(COCc2ccccc2)Cc2ccccc2)CC1 (stereo not given)	23.1µM*	?	3.9%	-16.1	16.4µM*	?
CCOC(=O)c1c(-c2ccccc2)oc2ccc(OCC)cc12	0.5%	-24.9	-3.8%	13.5	11.4%	-7.1%
COc1cccc(OC)c1-c1cc(CCCc2cc(-c3c(OC)cccc3OC)nc3ccccc23)c2ccccc2n1	12.6µM*	.	.	.	?	.
